A3A deaminase = blocks human APOBEC3A ssDNA deamination. recombinant A3A, FAM/TAMRA ssDNA deamination fluorescence. inhibition, % at 20 µM. actives 0.41% (n = 330,000). AID 493011;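 active means at least 40% inhibition at 20 µM here, with at most 30% in a related deaminase screen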;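 further: plate controls were A3A with DMSO for no effect and wells lacking A3A enzyme for full effect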
Target sequence (P31941 whole entry, looked up): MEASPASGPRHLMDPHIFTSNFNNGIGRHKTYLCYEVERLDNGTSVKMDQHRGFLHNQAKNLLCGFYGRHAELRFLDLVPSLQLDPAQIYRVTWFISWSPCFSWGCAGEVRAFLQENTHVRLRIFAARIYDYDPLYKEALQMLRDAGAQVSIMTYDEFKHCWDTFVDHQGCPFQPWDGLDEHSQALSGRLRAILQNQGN
MIN6 prolif = inducers of beta-cell replication in MIN6 cells. AID 2380. actives 0.29% (n = 330,000). MIN6 cells proliferation, ATPlite luminescence, 48 h; cells starved in 0.2% serum; 100% = growth in 10% serum. proliferation, % at 10 µM;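 active means compounds whose signal lies at least 3.5 SD above the mean of all wells on their plate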;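 further: 0% = DMSO-treated cells in low-serum medium and 100% = 10% serum control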
VLA-4 inh = inhibition in a human VLA-4 binding assay. P13612. VLA-4 expressing cells, ligand binding flow cytometry. inhibition, % (about 7 µM as worked out from the volumes in the protocol). actives 0.2% (n = 330,000); in the data active means inhibition above about 50%
APOBEC3G inh = blocks human APOBEC3G single-stranded DNA deamination; actives 0.28% (n = 330,000); recombinant A3G, ssDNA deamination FAM/TAMRA fluorescence; inhibition, % at 20 µM;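 active means inhibition of at least 40% at 20 µM, with no more than 30% in the related APOBEC3A deaminase screen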;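 further: plate controls were DMSO wells with A3G for no effect and wells lacking A3G enzyme for full effect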
Target sequence (Q9HC16 whole entry, looked up): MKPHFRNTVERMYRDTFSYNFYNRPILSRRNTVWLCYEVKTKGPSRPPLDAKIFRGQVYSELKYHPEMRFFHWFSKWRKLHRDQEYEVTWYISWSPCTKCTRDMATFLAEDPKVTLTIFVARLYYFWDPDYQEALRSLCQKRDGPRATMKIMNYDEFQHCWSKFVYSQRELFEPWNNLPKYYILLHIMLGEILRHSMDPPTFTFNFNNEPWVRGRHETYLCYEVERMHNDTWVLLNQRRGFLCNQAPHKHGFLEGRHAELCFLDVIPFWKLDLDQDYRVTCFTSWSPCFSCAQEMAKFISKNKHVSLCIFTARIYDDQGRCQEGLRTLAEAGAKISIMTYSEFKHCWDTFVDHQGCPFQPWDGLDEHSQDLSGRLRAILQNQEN
CendR NRP1 mod = modulators of CendR peptide binding to human neuropilin-1 | O14786 | AID 602438 | FAM-RPARPAR peptide binding to NRP-1, fluorescence polarization | actives 0.85% (n = 360,000) | inhibition, % at 25 µM;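 active means inhibition or corrected inhibition above about 18%, plus a signal ratio from 0.5 to 1.5, limit read from the data, passing the limit was not always enough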
VLA-4 allo CP = confirmation of allosteric modulators of human VLA-4 integrin; AID 2813; U937 cells, HUTS-21 LIBS mAb binding, flow cytometry; LDV ligand present at threefold Kd; inhibition, % at 6.7 µM; shares compounds with VLA-4 inh; actives 2% (n = 1,300); in the data active means inhibition above about 40%;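 further: 0% = ligand without compound and 100% = no ligand background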
An asterisk follows results filed as active; nt = not tested or not shown. Most compounds without a hit are left out; they make up all but 1.8% or so of the library.

SMILES	A3A deaminase	MIN6 prolif	VLA-4 inh	APOBEC3G inh	CendR NRP1 mod	VLA-4 allo CP
O=C(NCc1ccccc1F)C1CCN(C(=O)c2sccc2-n2cccc2)CC1	-1.5	-0.8	111.3*	-0.6	-7.3	8.6
COc1ccccc1NS(=O)(=O)c1cc(NC(=O)CNC(=O)c2ccccc2)ccc1C	0.4	0.0	53.3*	-2.1	-6.8	-0.4
COc1ccc(-c2sc3cc(OC)ccc3c2-c2ccc(OCCN3CCCCC3)cc2)cc1	nt	nt	nt	nt	9.4	nt
CCOc1ccc(NC(=O)Cn2cc(C(C)=O)c3ccccc32)cc1	-1.3	-2.8	4.3	-4.0	5.9	nt
COc1ccc2sc(-c3ccccc3OC)c(-c3ccc(OCCN(C)C)cc3)c2c1	1.9	nt	nt	-0.4	4.1	-3.9
COC(=O)c1cnc(N)s1	nt	nt	nt	nt	7.6	nt
O=C(COC(=O)CNC(=O)c1ccc(Cl)cc1Cl)NC1CCCCC1	2.1	-2.4	5.6	-1.9	-2.3	nt
O=C(COC(=O)c1ccc(O)cc1)Nc1ccccc1	2.8	-2.1	-15.8	1.1	11.3	1.8
CC(=O)c1ccc(N(CC(=O)NCc2ccc3c(c2)OCO3)C(=O)c2csnn2)cc1	-2.3	2.5	4.7	-6.8	-1.1	nt
O=c1/c(=C/c2ccccn2)sc2nc3ccccc3n12	-0.9	-3.3	9.2	-4.0	13.2	nt
Cc1ccnc(NC(=O)CN2C(=O)NC(C)(c3ccc4ccccc4c3)C2=O)c1 (centres undefined)	0.2	-4.8	nt	1.8	-14.9	nt
Cc1ccc(S(=O)(=O)N(CCC(=O)NCC(c2ccccc2)N(C)C)c2ccccc2)cc1 (centres undefined)	nt	nt	nt	nt	1.7	nt
Cc1ccnc(SCC(=O)N2CCC(C(N)=O)CC2)n1	-3.5	-2.4	50.7*	-7.5	-12.8	12.3
CCOCCCNC(=O)/C(C#N)=C/c1cc(Br)c(O)c(Br)c1	nt	nt	nt	nt	-2.6	21.7
Cc1cc(C(=O)NNCc2ccccc2)no1	-1.8	-0.7	55.6*	-1.9	-2.7	6.4
CCc1cc(=O)[nH]c(-n2[nH]c(-c3ccccc3)cc2=O)n1	-1.2	-1.4	-8.6	-6.9	3.8	3.7
CC1(C)S[C@@H]2[C@H](NC(=O)[C@H](N)c3ccc(O)cc3)C(=O)N2[C@H]1C(=O)O	1.2	-3.0	14.0	-0.4	-44.9	nt
CCOc1ccc(Cc2n[nH]c(=S)n2N)cc1	-3.8	-2.2	12.4	29.0	-6.0	nt
COc1ccc(-n2ncc(C(C)NS(=O)(=O)c3cc(C)sc3C)c2C)cc1 (centres undefined)	nt	nt	nt	nt	-0.9	nt
CC(=O)Nc1cccc(OCCCNS(=O)(=O)c2ccc(C#N)cc2)c1	2.8	-3.8	-16.7	8.9	2.0	nt
COCCNC(=O)/C(C#N)=C/c1cc(Br)c(O)c(OC)c1	2.9	0.0	-12.2	-2.1	-24.6	0.6
O=C1C2C3C=CC(c4ccccc4)(C2C(=O)N1c1cccc(Cl)c1)C1C(=O)N(c2cccc(Cl)c2)C(=O)C31 (centres undefined)	-0.7	-4.5	56.9*	-5.9	1.0	6.2
CC1CCCCC12NC(=O)N(CC(=O)Nc1ccc3[nH]c(=O)[nH]c3c1)C2=O (centres undefined)	-2.1	-1.3	0.1	-7.4	2.1	nt
O=C(O)C1CCCN1C(=O)NC1CCCCC1 (centres undefined)	-4.0	-2.5	-3.5	-6.1	-1.3	nt
COc1ccc(-c2nc(CS(=O)CC(=O)NC3CCCCC3C)c(C)o2)cc1 (centres undefined)	-1.8	-2.3	6.2	-6.0	-3.0	nt
SMILES	A3A deaminase	MIN6 prolif	VLA-4 inh	APOBEC3G inh	CendR NRP1 mod	VLA-4 allo CP
CC(C)(C)NC(=O)NC(=O)CN1C(=O)NC(C)(c2ccccc2)C1=O (centres undefined)	-1.5	0.0	-2.7	-5.5	-3.5	nt
O=C(COc1ccc(F)cc1)NCCCn1ccnc1	-6.0	-2.3	nt	-4.1	3.2	nt
O=C(O)c1ccc2c(c1)N(Cc1cccc(F)c1)C(=O)CS2	1.1	1.4	50.4*	1.7	-14.0	-0.6
COc1cc(C(N)=O)cc(Cl)c1OC	-0.3	-1.7	9.9	-4.4	14.1	nt
O=C(COC(=O)c1ccccc1)NCc1ccco1	29.7	-2.5	18.1	10.1	-0.3	nt
CC(C)C[C@H]1CN([C@@H](CC(C)C)CN2CCCC2CN2C(=S)NC[C@@H]2Cc2ccccc2)C(=S)N1CC1CCCCC1 (some centres undefined)	nt	nt	nt	nt	-12.3	nt
Cc1cc(C)cc(N(CC(=O)Nc2cccc(C)c2C)S(=O)(=O)c2c(C)[nH]c(=O)[nH]c2=O)c1	-4.2	-2.8	9.6	-7.9	10.1	nt
COc1cccc(OC)c1C(=O)Nc1c(C)n(C)n(-c2ccccc2)c1=O	-5.5	0.1	0.0	-8.3	9.0	6.5
CC1CCCC(NC(=O)CCNS(=O)(=O)c2ccc(Br)cc2)C1C (centres undefined)	2.3	-0.8	52.5*	-0.4	-8.5	-2.1
CC(=O)[C@@]1(O)CC[C@H]2[C@@H]3CCC4=CC(=O)CC[C@]4(C)[C@H]3[C@@H](O)C[C@@]21C	-3.3	-2.9	53.0*	-6.2	-8.6	2.7
COc1cc2c(cc1OC)C(C)N(CCN1C(=O)c3ccccc3C1=O)CC2 (centres undefined)	-0.8	-2.8	43.6	-0.7	-4.7	-6.9
COc1ccc(OC)c2sc(NC(=O)c3cccc(N4C(=O)CCC4=O)c3)nc12	-0.5	1.8	64.6*	-7.2	-0.5	4.0
COc1ccc(S(=O)(=O)N2CCCC(C(=O)NCc3cccnc3)C2)cc1OC (centres undefined)	-0.9	4.3	50.5*	-3.7	-0.3	2.0
CCOc1cccc(N2C(=O)CC(N(CCc3ccc(OC)c(OC)c3)C(=O)CC)C2=O)c1 (centres undefined)	-3.2	-1.8	7.3	-1.8	9.8	-8.5
Cc1cnc(C(=O)N(CC(C)C)c2c(N)n(CC(C)C)c(=O)[nH]c2=O)cn1	0.2	-3.3	nt	-0.7	-0.3	nt
COc1cc(OC)cc(C(=O)/C=C2\Sc3ccccc3N2C)c1	0.0	1.9	6.8	-3.2	-0.1	nt
Cc1occc1C(=O)NNC(=O)c1ccc(S(=O)(=O)N(C)C)cc1	-0.3	-2.6	13.5	-0.8	9.0	nt
Cc1c(NC(=O)c2ccccc2N(C)S(=O)(=O)c2ccccc2)c(=O)n(-c2ccccc2)n1C	2.9	0.6	7.7	-0.7	-9.9	-3.9
CC(=O)c1ccccc1NS(=O)(=O)c1ccccc1Cl	0.3	0.3	-3.2	1.2	13.9	4.4
Cc1ccc(NC(=O)CSc2nn(-c3ccccc3)c(=S)s2)cc1S(=O)(=O)N(C)C	-4.5	-2.8	46.5	-5.0	3.7	3.7
S=C(NCCC(c1ccccc1)c1ccccc1)Nc1cccc(Cl)c1	8.5	-6.1	93.4*	5.0	7.9	-5.5
CCN(C[C@H]1N[C@@](Cc2ccccc2)(C(=O)OC)[C@H]2C(=O)N(Cc3ccccc3)C(=O)[C@@H]12)S(=O)(=O)c1ccc(OC(F)(F)F)cc1	-3.2	-3.5	-9.4	-8.5	-0.8	-1.4
Cc1ccc(C(=O)C(OC(=O)c2cnccn2)c2ccccc2)cc1 (centres undefined)	-3.5	-0.8	47.6	-3.1	-6.3	-9.3
